In assay [1] the target is Vitamin D3 receptor (Homo sapiens) (UniProt P11473). Nature of the assay: qHTS assay for small molecule antagonists of vitamin D receptor signaling (AID 588541; calls by dose curve;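 note: receptor activated by calcitriol during compound treatment; series mostly up to about 77 µM; % is set by controls: 0 for no effect and ±100 for the full control effect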). In short, it runs like this:
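VDR-UAS-bla HEK293T cells (2000/well, 2% charcoal-stripped FBS) were treated with titrated compounds plus 1-alpha,25-dihydroxyvitamin D3 (50 nM or 3 nM final) for 16 h at 37 C. CCF4 beta-lactamase fluorescence was read; Hill fits gave IC50.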

For assay [2] the target is unchanged. Nature of the assay: qHTS assay for small molecule agonists of vitamin D receptor signaling (AID 588543; calls by dose curve;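 note: 0% = DMSO basal and 100% = reference agonist control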). Put shortly: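 qHTS in agonist mode: compound titrations stimulate a VDR-driven β-lactamase reporter in HEK293T cells over 16 h at 37 °C. Response normalized to 50 nM 1α,25-dihydroxyvitamin D3 = 100%, DMSO = 0%; Hill fitting gives EC50 and maximal response.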
In general terms: Quantitative high-throughput screening tests each substance at several concentrations.

A short description of assay [3]: qHTS assay for small molecule agonists of retinoid X receptor alpha signaling (AID 588544; calls by dose curve). The settings on record: HEK293T RXRa-UAS-bla, beta-lactamase reporter, 18 h; 530 nm emission.
Assay [4] has as its target Retinoic acid receptor RXR-alpha (Homo sapiens) (UniProt P19793). The assay is described as above.
For assay [5], the target named is Thyroid hormone receptor beta (Homo sapiens) (UniProt P10828). Nature of the assay: qHTS assay for small molecule agonists of thyroid hormone receptor beta signaling (AID 588545; calls by dose curve). Put shortly:
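Agonist-mode beta-lactamase reporter assay, HEK 293 cells, 2% charcoal/dextran FBS; cells plated 4 hrs, compound 18 hrs at 37 C, CCF4 2 hrs RT. Normalized to 10 nM T3 (100%) and DMSO (0%); Hill fit gives EC50, efficacy.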

Assay [6] concerns the target Voltage-gated inwardly rectifying potassium channel KCNH2 (Homo sapiens) (UniProt Q12809). Nature of the assay: qHTS Assay for Small Molecule Inhibitors of the Human hERG Channel Activity (AID 588834).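 Note: lower thallium flux fluorescence means stronger hERG block; nearly all actives have a fitted effect of over 50% in size.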 Note: potency is the fitted concentration of half-maximal effect. In short, it runs like this: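 Cells were infected with hERG-BacMam virus for 4 hrs at room temperature, grown overnight, then seeded at 2000/well. After dye loading and roughly 10 min compound treatment, thallium influx was triggered and fluorescence recorded.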

For assay [7], the target named is Luciferin 4-monooxygenase (Photinus pyralis) (UniProt P08659). Nature of the assay: Biochemical firefly luciferase enzyme assay for NPC (AID 624030).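 Note: purified P. pyralis luciferase at 10 nM with luciferin and ATP substrate; series mostly up to about 59 µM; 0% = DMSO and -100% = full luciferase inhibition by PTC124 control; nearly all actives have a fitted effect of over 70% in size.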 In short, it runs like this:
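Counter-screen for direct inhibition of the luciferase enzyme by approved-drug library compounds, run at 10 nM enzyme in 50 mM Tris acetate (final). Luminescence was read within 5 min of enzyme-buffer addition and normalized to PTC124 versus DMSO (0%).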

The nature of assay [8]: S16 Schwann cell viability assay (CellTiter-Glo assay) (AID 624031).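 Note: native untransfected S16 rat Schwann cells; cellular ATP luminescence as a viability measure; series mostly up to about 58 µM; plate controls were DMSO-treated cells for no effect and cell-free wells for full effect; nearly all actives have a fitted effect of over 70% in size.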 In short, it runs like this: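 Following overnight culture in 10% FBS DMEM, parental S16 rat Schwann cells are dosed for 24 h at 37 °C. Viability is read as CellTiter-Glo luminescence and expressed as % activity relative to DMSO (0%) and no-cell wells.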
A short description of assay [9]: S16 Schwann cell PMP22 intronic element firefly luciferase assay (AID 624032).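 Note: series mostly up to about 58 µM; plate controls were DMSO for no effect and PTC124 positive control mean for full effect; nearly all actives have a fitted effect of over 30% in size.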 In short, it runs like this:
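Rat S16 Schwann cells stably carrying a PMP22 intronic element-driven Fluc reporter were seeded overnight, then exposed to compounds for 24 h at 37 °C. Luminescence was normalized to PTC124 (positive control) and DMSO (0% activity).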

A short description of assay [10]: S16 Schwann cell PMP22 intronic element beta-lactamase assay (AID 624044; calls by dose curve;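 note: 0% = DMSO and -100% = potassium clavulanate positive control; nearly all actives have a fitted effect of over 15% in size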). Put shortly: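 Beta-lactamase reporter under a PMP22 intronic regulatory element in stable S16 rat Schwann cells; 24 h compound exposure. 460 nm blue signal normalized between DMSO (0%) and potassium clavulanate, with 535 nm FRET tracking viability; curves classed by r2 and response.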
Assay [11] addresses Peroxisome proliferator-activated receptor delta (Homo sapiens) (UniProt Q03181). Nature of the assay: qHTS assay for small molecule antagonists of peroxisome proliferator-activated receptor delta signaling (AID 588535; active = well fitted inhibition curve with a large enough effect in the signal ratio, with a control signal flat, not every such curve was filed as active; the % refers to the signal ratio). In short, it runs like this:
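Compounds tested in titration on PPAR-delta-UAS-bla HEK293T cells grown in charcoal/dextran-stripped serum (2%); beta-lactamase activity read via CCF4 emission at 460 and 530 nm.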

Assay [12] concerns the target Peroxisome proliferator-activated receptor gamma (Homo sapiens) (UniProt P37231). Nature of the assay: qHTS assay for small molecule agonists of peroxisome proliferator-activated receptor gamma signaling (AID 588536; active = well fitted curve in the direction sought with a large enough effect in the signal ratio, with a control signal flat, not every such curve was filed as active; the % refers to the signal ratio;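 note: 0% = DMSO basal wells and 100% = rosiglitazone at 2 µM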). Put shortly: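 Compound treatment: 16 h, 37 C, HEK293 GeneBLAzer cells. Detection: CCF4, 2 h RT. Values: Hill-fit EC50, efficacy as % of 2 uM rosiglitazone.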

Assay [13] has the same target. Nature of the assay: qHTS assay for small molecule antagonists of peroxisome proliferator-activated receptor gamma signaling (AID 588537; active = well fitted inhibition curve with a large enough effect in the signal ratio, with a control signal flat, not every such curve was filed as active; the % refers to the signal ratio;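 note: reporter cells co-stimulated with 50 nM rosiglitazone agonist during compound treatment; % of control where 0% means no effect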). Put shortly: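 HEK293 cells, PPAR-gamma-UAS-bla, 3000/well. Pre-incubation 6-6.5 h, 37 C. Compound titration with rosiglitazone 50 nM final, 16 h. CCF4 dye, 2 h RT, dual-emission fluorescence.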
Assay [14] in a line: qHTS assay for small molecule antagonists of retinoid X receptor alpha signaling (AID 588546; active = well fitted inhibition curve with a large enough effect in the signal ratio, with a control signal flat, not every such curve was filed as active; the % refers to the signal ratio;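 note: cells stimulated with 9-cis-retinoic acid as agonist; % is set by controls: 0 for no effect and ±100 for the full control effect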). As to conditions: HEK293T RXRa-UAS-bla, beta-lactamase ratio, antagonist mode; measured here: W530 green channel, cytotoxicity proxy. Put shortly: (§1)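 Beta-lactamase reporter inhibition, read as CCF4 fluorescence ratio (ex 405, em 460/530 nm) after 2 h at RT. HEK293T UAS-bla cells, 2500/well, were stimulated with 9-cis-RA at 500 or 100 nM final alongside test compound for 18 h at 37 C.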

The target of assay [15] is Retinoic acid receptor RXR-alpha (Homo sapiens) (UniProt P19793). The assay is described as above. As to conditions: HEK293T RXRa-UAS-bla, beta-lactamase ratio, antagonist mode. Put shortly:
as §1

Assay [16] addresses Thyroid hormone receptor beta (Homo sapiens) (UniProt P10828). Nature of the assay: qHTS assay for small molecule antagonists of thyroid hormone receptor beta signaling (AID 588547; active = well fitted inhibition curve with a large enough effect in the signal ratio, with a control signal flat, not every such curve was filed as active; the % refers to the signal ratio;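 note: cells stimulated with 0.4 nM T3 agonist during compound exposure; series mostly up to about 77 µM; % is set by controls: 0 for no effect and ±100 for the full control effect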). As to conditions: TR-UAS-bla HEK293, beta-lactamase ratio, antagonist mode, 18 h. Put shortly: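 TR-UAS-bla GripTite HEK293 cells in 2% charcoal/dextran FBS medium were preincubated 4 h at 37 C, given compound (0.59 nM to 92 uM) plus 0.4 nM T3 (final) for 18 h, then CCF4 for 2 h at RT; Hill fit gave IC50.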

Values joined by “and” are separate entries in the source; they are usually repeats but may differ in a detail not shown here. Identical values can stand only once. Inconclusive results are not listed. The source holds several records for some structures; these can differ, active in one and inactive in another. Active and inactive are the calls of the source. Unless noted, calls come from the whole dose curve; as a rule, active = well fitted curve in the direction sought with a large enough effect; inconclusive = small, poorly fitted or top-dose-only effect, or another doubt; inactive = no such curve, though single readings can be large; an effect the other way counts as inactive or inconclusive.

Luciferin 4-monooxygenase (Photinus pyralis), sequence (P08659 whole entry, looked up): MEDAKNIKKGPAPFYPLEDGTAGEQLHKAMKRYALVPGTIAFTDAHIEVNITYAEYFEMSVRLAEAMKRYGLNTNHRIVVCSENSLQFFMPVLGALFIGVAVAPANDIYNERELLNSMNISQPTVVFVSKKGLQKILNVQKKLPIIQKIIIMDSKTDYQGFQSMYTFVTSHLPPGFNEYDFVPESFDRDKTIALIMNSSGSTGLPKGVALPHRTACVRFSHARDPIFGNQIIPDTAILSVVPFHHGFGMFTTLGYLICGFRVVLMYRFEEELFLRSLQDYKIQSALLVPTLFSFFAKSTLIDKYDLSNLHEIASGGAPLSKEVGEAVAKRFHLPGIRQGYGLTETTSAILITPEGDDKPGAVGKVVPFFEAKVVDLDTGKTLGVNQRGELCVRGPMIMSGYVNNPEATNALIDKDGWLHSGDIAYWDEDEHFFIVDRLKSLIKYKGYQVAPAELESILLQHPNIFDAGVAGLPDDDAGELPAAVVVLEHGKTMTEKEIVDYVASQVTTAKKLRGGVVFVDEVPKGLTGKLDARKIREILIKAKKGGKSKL
Retinoic acid receptor RXR-alpha (Homo sapiens), sequence (P19793 whole entry, looked up): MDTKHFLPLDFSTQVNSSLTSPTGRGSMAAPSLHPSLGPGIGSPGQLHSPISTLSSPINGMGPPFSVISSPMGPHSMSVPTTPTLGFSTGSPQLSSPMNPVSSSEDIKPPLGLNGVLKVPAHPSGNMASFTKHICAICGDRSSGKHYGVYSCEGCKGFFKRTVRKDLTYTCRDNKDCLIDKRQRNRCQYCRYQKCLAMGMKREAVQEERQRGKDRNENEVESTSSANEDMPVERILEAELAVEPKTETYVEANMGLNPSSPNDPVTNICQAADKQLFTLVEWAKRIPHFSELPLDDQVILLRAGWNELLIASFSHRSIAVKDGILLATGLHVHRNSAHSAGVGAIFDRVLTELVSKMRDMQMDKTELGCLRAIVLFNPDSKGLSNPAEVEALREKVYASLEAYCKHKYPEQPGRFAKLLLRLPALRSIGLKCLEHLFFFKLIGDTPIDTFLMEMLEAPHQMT
Vitamin D3 receptor (Homo sapiens), sequence (P11473 whole entry, looked up): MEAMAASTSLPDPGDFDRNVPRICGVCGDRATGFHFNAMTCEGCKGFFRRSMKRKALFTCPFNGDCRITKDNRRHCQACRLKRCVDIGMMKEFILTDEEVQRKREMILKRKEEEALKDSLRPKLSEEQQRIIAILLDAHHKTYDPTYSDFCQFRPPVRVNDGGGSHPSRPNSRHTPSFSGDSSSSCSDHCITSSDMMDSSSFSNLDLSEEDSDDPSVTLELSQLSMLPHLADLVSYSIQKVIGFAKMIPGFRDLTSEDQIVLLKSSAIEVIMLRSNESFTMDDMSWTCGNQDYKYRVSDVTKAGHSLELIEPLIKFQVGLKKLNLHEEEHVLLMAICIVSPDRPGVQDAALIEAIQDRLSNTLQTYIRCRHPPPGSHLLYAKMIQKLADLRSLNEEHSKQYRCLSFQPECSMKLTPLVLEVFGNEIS
Peroxisome proliferator-activated receptor gamma (Homo sapiens), sequence (P37231 whole entry, looked up): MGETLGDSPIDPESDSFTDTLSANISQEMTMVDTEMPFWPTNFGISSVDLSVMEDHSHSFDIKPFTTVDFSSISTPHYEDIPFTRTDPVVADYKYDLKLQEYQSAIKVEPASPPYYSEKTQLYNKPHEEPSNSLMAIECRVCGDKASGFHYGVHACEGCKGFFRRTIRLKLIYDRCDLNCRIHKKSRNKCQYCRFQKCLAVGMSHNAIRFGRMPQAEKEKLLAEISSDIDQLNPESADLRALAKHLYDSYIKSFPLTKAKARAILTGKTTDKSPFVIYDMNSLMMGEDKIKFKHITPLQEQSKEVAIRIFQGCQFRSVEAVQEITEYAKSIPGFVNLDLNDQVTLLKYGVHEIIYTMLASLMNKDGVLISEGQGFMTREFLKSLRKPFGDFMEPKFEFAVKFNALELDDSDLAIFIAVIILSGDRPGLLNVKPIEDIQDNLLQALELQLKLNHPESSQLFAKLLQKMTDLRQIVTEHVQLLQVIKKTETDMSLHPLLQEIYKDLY
Thyroid hormone receptor beta (Homo sapiens), sequence (P10828 whole entry, looked up): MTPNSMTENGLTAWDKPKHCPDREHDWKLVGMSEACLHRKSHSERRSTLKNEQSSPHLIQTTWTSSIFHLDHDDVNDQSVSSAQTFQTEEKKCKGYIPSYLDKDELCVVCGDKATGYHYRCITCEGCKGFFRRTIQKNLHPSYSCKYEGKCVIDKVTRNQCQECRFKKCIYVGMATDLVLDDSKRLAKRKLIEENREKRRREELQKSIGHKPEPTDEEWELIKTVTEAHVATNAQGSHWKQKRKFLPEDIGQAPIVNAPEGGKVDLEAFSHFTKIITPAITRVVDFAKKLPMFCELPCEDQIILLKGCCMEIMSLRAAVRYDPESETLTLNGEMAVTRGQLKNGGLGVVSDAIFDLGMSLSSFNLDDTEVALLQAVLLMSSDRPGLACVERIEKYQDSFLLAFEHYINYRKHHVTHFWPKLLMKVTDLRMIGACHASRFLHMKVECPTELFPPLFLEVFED
Peroxisome proliferator-activated receptor delta (Homo sapiens), sequence (Q03181 whole entry, looked up): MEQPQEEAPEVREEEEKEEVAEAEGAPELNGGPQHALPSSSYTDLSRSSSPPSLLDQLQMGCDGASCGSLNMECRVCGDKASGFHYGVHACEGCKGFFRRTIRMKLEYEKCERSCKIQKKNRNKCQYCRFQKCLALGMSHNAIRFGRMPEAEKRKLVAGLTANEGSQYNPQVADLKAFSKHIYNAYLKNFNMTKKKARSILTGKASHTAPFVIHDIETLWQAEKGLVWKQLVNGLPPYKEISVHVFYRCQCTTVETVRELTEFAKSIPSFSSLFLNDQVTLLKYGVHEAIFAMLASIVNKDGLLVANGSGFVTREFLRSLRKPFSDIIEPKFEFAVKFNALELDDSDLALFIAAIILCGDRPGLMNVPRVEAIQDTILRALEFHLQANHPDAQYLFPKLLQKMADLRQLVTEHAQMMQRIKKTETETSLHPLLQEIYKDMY
Voltage-gated inwardly rectifying potassium channel KCNH2 (Homo sapiens), sequence (Q12809 whole entry, looked up): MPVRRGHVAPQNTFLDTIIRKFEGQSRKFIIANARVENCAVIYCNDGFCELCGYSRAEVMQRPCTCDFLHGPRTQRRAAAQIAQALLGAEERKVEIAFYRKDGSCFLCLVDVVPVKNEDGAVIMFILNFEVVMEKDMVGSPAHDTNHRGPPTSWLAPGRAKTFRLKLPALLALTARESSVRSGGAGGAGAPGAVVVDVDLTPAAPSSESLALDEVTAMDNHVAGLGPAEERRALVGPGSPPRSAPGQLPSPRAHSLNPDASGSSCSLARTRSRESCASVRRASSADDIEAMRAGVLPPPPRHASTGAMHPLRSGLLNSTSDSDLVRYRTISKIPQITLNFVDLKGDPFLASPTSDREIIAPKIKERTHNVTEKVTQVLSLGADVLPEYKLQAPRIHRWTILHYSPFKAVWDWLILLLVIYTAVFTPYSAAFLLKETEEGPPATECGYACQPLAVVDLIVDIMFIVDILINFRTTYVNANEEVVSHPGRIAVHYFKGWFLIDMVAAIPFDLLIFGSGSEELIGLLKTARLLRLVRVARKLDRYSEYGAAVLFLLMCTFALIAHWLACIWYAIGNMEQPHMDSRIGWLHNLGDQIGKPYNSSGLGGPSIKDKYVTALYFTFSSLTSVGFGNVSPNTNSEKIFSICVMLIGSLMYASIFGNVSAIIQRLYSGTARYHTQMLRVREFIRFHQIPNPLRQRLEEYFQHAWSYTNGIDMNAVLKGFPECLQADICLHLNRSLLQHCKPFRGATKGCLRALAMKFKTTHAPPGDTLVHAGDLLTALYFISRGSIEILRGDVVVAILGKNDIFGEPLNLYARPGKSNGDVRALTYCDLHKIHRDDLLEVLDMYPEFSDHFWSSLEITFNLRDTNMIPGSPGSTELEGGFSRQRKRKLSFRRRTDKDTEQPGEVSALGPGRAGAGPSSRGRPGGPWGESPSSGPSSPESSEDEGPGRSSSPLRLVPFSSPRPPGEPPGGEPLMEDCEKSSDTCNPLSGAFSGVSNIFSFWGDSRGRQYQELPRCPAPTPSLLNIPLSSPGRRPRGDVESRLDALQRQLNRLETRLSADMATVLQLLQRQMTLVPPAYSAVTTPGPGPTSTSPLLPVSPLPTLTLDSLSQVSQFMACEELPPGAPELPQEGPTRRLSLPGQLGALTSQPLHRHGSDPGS

In the case of `Oc1ccc(Cl)cc1Cc1cc(Cl)ccc1O`, the Potency entry in assay [1], in assay [7], in assay [8], in assay [9] and in [10] was “inactive” each time. Further, the call in [2], in [4] and in assay [5] was inactive. Also, the max response in assay [3] was -27.5% and -0.357%. In addition, in assay [6], the Potency is 28.2 µM (active).
Consider `C/C=C/c1ccc(O)c(OC)c1`, for which the molecule was called inactive in assay [11], in assay [12] and in assay [4]. The Potency result in assay [13], in [6], in assay [7], in assay [8] and in assay [9] was “inactive” throughout. The max response in assay [3] was -13.6% and -6.37%; in assay [14], 1.1% and -9.34%; in assay [15], 2.19% (inactive) and -7.41% (inactive).
`CCCCCCCCOc1ccc(C(=O)c2ccccc2)c(O)c1`: the result in [11], in assay [12], in assay [2], in assay [4] and in [5] was inactive. Further, the Potency entry in assay [13], in assay [1], in assay [6], in assay [7] and in assay [8] was “inactive” in each case. Besides, the max response in [3] was -1.02%; in [14], -13.7%; in assay [15], -18.6% (inactive). In addition, the activity change % (negative = inhibition) in assay [16] is -1.54% (inactive).
For `OC[C@H]1O[C@@H](Oc2ccc(O)cc2)[C@H](O)[C@@H](O)[C@@H]1O`, the Potency result in assay [6] was “inactive”.
On to `COc1cc([C@H]2Oc3cc([C@H]4Oc5cc(O)cc(O)c5C(=O)[C@@H]4O)ccc3O[C@@H]2CO)ccc1O`, for which the Potency result in assay [1], in assay [6], in [7], in [8] and in assay [10] was “inactive” in each case. In [2], the molecule was called inactive.
Consider `NC(=O)c1ccccc1O`, for which the molecule was classed as inactive in [11], in assay [12], in [2], in [4] and in [5]. The Potency result in assay [1], in [6], in [7], in assay [8] and in assay [9] was “inactive” throughout. The max response in [3] is -2.87%; in assay [14] it was -19%; in [15], 18.9% (inactive). In assay [16], the activity change % (negative = inhibition) was -15.4% (inactive).
Turning to `CCOc1ccccc1C(N)=O`, the call in [11], in assay [12], in [2] and in assay [4] was inactive. Also, the Potency result in assay [13], in assay [1], in [6], in [7], in [8] and in [9] was “inactive” each time. Besides, the results for the max response in assay [3], in assay [14] and in assay [15] were -15.7%, -1.33% and 0.966% (inactive), respectively. Besides, in assay [16], the activity change % (negative = inhibition) was 7.81% (inactive).
Turning to `CCCCOC(=O)CC(CC(=O)OCCCC)(OC(C)=O)C(=O)OCCCC`, the result in assay [11], in assay [12], in [2], in assay [4] and in assay [5] was inactive. Besides, the Potency result in [13] and in assay [1] was “inactive” throughout. Further, the max response is 10.7% in assay [3], -7.31% in assay [14] and -5.69% (inactive) in [15]. Also, in [16], the activity change % (negative = inhibition) is 12.8% (inactive).
In the case of `O=C(O)c1ccc(S(=O)(=O)N(Cl)Cl)cc1`, the call in assay [12], in assay [2], in assay [4] and in assay [5] was inactive. Also, the Potency entry in assay [13], in [6], in assay [7], in [8] and in assay [9] was “inactive” in each case. For the same molecule, the max response in [3] is -8.23%; in assay [14], -4.72%; in assay [15], 3.99% (inactive). For the same molecule, the activity change % (negative = inhibition) in assay [16] was 9.05% (inactive).

Values taken from PubChem BioAssay (NCATS).
